Consider 66 molecules from PubChem BioAssay AID588342 (National Center for Advancing Translational Sciences (NCATS), 2011).

Structures are written as SMILES. About 25,000 (6.9%) of roughly 360,000 compounds were called active. A call without a number means that no potency is given here. Inconclusive results (about 9%) are left out. The sample holds actives, similar compounds and a random draw of the others, so the mix is not that of the screen. The call rests on the fitted dose curve; in most records, active means well fitted inhibition curve with a large enough effect; inconclusive means small, poorly fitted or top-dose-only effect; inactive means flat fitted curve, though single readings scatter.
Potency means the concentration at half of the fitted maximal effect.

Sequence of Luciferin 4-monooxygenase (Photinus pyralis) (P08659 whole entry, looked up): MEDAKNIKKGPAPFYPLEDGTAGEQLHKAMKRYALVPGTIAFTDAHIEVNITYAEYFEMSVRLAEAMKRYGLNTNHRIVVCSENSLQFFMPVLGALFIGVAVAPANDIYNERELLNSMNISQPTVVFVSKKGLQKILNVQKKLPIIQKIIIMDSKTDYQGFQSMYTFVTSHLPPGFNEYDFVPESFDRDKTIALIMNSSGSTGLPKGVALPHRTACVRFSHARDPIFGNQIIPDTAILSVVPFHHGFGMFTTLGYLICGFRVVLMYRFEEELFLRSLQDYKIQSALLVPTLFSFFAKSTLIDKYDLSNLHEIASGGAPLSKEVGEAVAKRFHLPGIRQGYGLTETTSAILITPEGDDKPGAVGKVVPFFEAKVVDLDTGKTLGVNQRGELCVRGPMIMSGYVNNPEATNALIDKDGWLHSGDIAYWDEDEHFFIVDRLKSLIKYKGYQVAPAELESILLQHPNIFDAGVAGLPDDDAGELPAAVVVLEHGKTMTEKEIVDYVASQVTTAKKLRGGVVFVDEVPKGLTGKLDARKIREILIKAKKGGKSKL

The experiment concerns the target Luciferin 4-monooxygenase (Photinus pyralis) (UniProt P08659). As to the kind of experiment: qHTS profiling assay for firefly luciferase inhibitor/activator using purifed enzyme and Km concentrations of substrates (counterscreen for miR-21 project). Further: nearly all actives have a fitted effect of over 55% in size. As to conditions: purified FLuc, luminescence inhibition; series mostly up to 57.5 µM. In short, it runs like this: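 Purified P. pyralis luciferase (10nM final) with 10uM D-luciferin and 10uM ATP (Km levels) in 50mM Tris acetate pH 7.5, 10mM Mg acetate, 0.01% Tween-20, 0.05% BSA; qHTS 6-point titration, ~60 µM downward; luminescence read.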
On the technique in general: qHTS replaces the single test concentration by a dilution series.
For the molecule `O=C(Nc1cccc(O)c1)c1ccc(C(=O)c2ccccc2)o1`, the Potency was 6.75 µM (active).

For the molecule `CS(=O)(=O)n1nc(-c2ccco2)nc1N`, the Potency entry was “inactive”. The same measure for `C=Cc1ccc(Cn2c(C(=O)O)c(CNC3CCCC3)c3ccc(C)cc32)cc1`: “inactive”. The same measure for `C/C(=N\OC(=O)c1ccccc1)c1c(C)nc2cc(C)ccn12`: “inactive”; for `O=C(Nc1ccc2c(c1)OCCO2)C1CCCN(c2ncccn2)C1` (stereo unspecified): 0.953 µM (active).

Turning to `Cc1ccc(-c2nnc(Nc3cccc(Br)c3)c3ccccc23)cc1S(=O)(=O)NCC1CCCO1` (stereo unspecified), the Potency entry was “inactive”. The same measure for `Cc1nonc1C1CCCN1C(=O)c1cc(COc2cccc(C(F)(F)F)c2)on1` (stereo unspecified): “inactive”. Under `CCOc1cc(/C=C(\C#N)C(=O)Nc2ccccc2C)ccc1OCc1cc(=O)n2nc(CC)sc2n1` stands “inactive”; under `COc1ccc(NC(=O)C/C(C)=N/NC(=O)c2cnccn2)cc1Cl`, “inactive”; under `CCOc1ccc(N2C(=O)CC(N(CCc3ccc(OC)c(OC)c3)C(=S)Nc3ccccc3)C2=O)cc1` (stereo unspecified), “inactive”.

Turning to `CC1CCN(C(=O)c2ccc3c(=O)n4c(nc3c2)CCCCC4)CC1`, the Potency result is “inactive”. Consider `CCOC(=O)C1CCCN(S(=O)(=O)c2cc(-c3cc(C)no3)ccc2OC)C1` (stereo unspecified), for which the Potency entry is “inactive”.

Turning to `C/C(=N\NC(=O)c1ccccc1F)c1ccccn1`, the Potency was 2.39 µM (active). Under `Cc1c(C(=O)N/N=C/c2ccccc2)[nH]c2c([N+](=O)[O-])cccc12` stands “inactive”; under `Cc1ccc2c(Cl)c(C(=O)Nc3nn[nH]n3)sc2c1`, 16.9 µM (active). Under `Cc1c(Cl)cccc1NC(=O)N1CCN(C(=O)c2nsc3ccccc23)CC1` stands “inactive”; under `CSc1nnc2ccc(-c3ccc(C)cc3)nn12`, “inactive”. In the case of `COCCCNC(=O)c1ccc(CNS(=O)(=O)c2ccc(NC(C)=O)cc2)cc1`, the Potency is 16.9 µM (active). The same measure for `CCOc1[nH]n(-c2ccc(Cl)cc2)c(=O)c1C=Nc1ccc(O)cc1`: “inactive”; for `O=C(Nc1ccc(Cl)cn1)c1ccc2c(c1)OCCO2`: 1.35 µM (active); for `Cc1cccc(NC(=O)CSc2ncc(-c3ccccc3)[nH]2)c1C`: 13.5 µM (active). Under `c1ccc(NCc2cccc3ccccc23)nc1` stands “inactive”; under `O=C(NCCCN1CCOCC1)c1cc2c(s1)CCC2`, “inactive”. Under `Cc1ccc(Cl)cc1NC(=O)COC(=O)CC(C)(C)C` stands “inactive”. Consider `CCCN1C(=O)C(Cc2nc3ccccc3c(=O)n2-c2ccccc2)c2cc(C)ccc21` (stereo unspecified), for which the Potency result is “inactive”. Under `CC1CCc2c(sc3nc4n(c(=O)c23)CCS4)C1` (stereo unspecified) stands 21.3 µM (active). Under `O=C(CSc1nc2nccnc2c(=O)n1CCc1c[nH]c2ccccc12)Nc1ccccc1F` stands “inactive”; under `CC(=O)Nc1cccc2c1[n+]([O-])c(C)c(C)[n+]2[O-]`, “inactive”; under `COc1ccc(CNc2nc(-c3ccc(Cl)cc3)nn2S(=O)(=O)c2ccc(C)cc2)cc1`, “inactive”. Under `O=C(Nc1cn(-c2ccccc2)nc1-c1ccccc1)c1ccccc1` stands 15.1 µM (active); under `COc1ccccc1NC(=O)c1sc2nc(C)c(C(=O)Nc3ccc(Cl)cc3)c(-c3ccc(Br)cc3)c2c1N`, “inactive”; under `Cc1ccc(-c2ccc(=O)n(CC(=O)NCCCN3CCCCC3)n2)cc1`, “inactive”.

With `Cc1ccnc(N2CCCC(C(=O)NC3CC3)C2)n1` (stereo unspecified), the Potency result was “inactive”. The same measure for `O=C(c1ccc(Oc2ccc(Cl)cc2)c([N+](=O)[O-])c1)N1CCCC1`: “inactive”.

As to `COc1ccc(C(=O)Nc2nc(-c3ccc(OC)cc3)c(-c3ccc([N+](=O)[O-])cc3)s2)cc1`, the Potency entry was “inactive”. Under `CC(C)NC(=O)C(=O)N/N=C/c1ccco1` stands “inactive”; under `Cc1noc(C)c1CCC(=O)O`, “inactive”. Under `COc1ccc(C(=O)OCC(=O)Nc2cccc(C(C)=O)c2)cc1OC` stands “inactive”; under `COc1ccccc1CCC(=O)NNC(=O)c1ccncc1`, “inactive”. `CCCN1C(=O)C(O)(CC(=O)c2ccc(CC)cc2)c2cc(Br)ccc21` (stereo unspecified): the Potency result is “inactive”. Under `Cn1c(=O)c(C(=O)O)nn(-c2ccccc2)c1=O` stands “inactive”. Under `O=C(c1ccc2c(c1)N(Cc1ccccc1)C(=O)c1ccccc1S2(=O)=O)N1CCCC1` stands “inactive”; under `Cc1ccc(C)c(NC(=O)C(c2ccccc2)N2CCN(CC(=O)NC3CC3)CC2)c1` (stereo unspecified), “inactive”; under `O=C(Nc1c2c(nc3ccccc13)CCCC2)c1ccccc1Br`, “inactive”. The same measure for `CCc1nonc1NC(=O)c1oc2ccc(Cl)cc2c1C`: “inactive”. With `O=C1c2ccccc2C(=O)N1CCC#Cc1ccc2cc(C3(O)CCCCC3)oc(=O)c2c1`, the Potency result was “inactive”.

With `Cc1ccc(NC(=O)CN(C)C(=O)COC(=O)c2nccnc2N)cc1`, the Potency entry is “inactive”. The same measure for `COCCNC(=O)CSc1nc(-c2ccccc2)[nH]c1-c1ccc(C)cc1`: “inactive”; for `Cc1cc(OC(C)C(=O)Nc2sc3c(c2C(N)=O)CCCC3)ccc1Cl` (stereo unspecified): “inactive”. For `COc1cc(/C=N/NC(=O)CCc2n[nH]c(=O)[nH]c2=O)ccc1O`, the Potency result is “inactive”. The same measure for `Cc1ccccc1CSc1nnc(CCCCCNC(=O)OC(C)(C)C)o1`: “inactive”. With `COc1ccccc1CNC(=O)c1ccc(NC(=O)N2CC(C)Sc3ccccc32)cc1` (stereo unspecified), the Potency entry is “inactive”. The same measure for `O=C(CN1CCc2cc3c(cc2C1)OCCCO3)Nc1ccccc1`: “inactive”; for `COc1ccc(-c2nnc(SCC(=O)c3cccs3)o2)c(OC)c1`: 2.39 µM (active).

Consider `Cc1ccc(CNC(=O)CCC(=O)N2Cc3ccccc3Oc3ncccc32)cc1`, for which the Potency entry was “inactive”.

As to `O=C(Nc1ccc(F)cc1)c1cc2c(s1)CCCC2`, the Potency is 1.9 µM (active). The same measure for `c1ccc2c(c1)OCCOCCOCCO2`: “inactive”; for `Cc1ccsc1C(=O)OCC(=O)c1cc(C)n(CC2CCCO2)c1C` (stereo unspecified): 0.151 µM (active). Under `C=CCn1c(=O)c(C(=O)Nc2ncccc2O)c(O)c2ccccc21` stands “inactive”; under `Cc1sc2ncnc(N3CCC(C(=O)NNC(=O)c4ccc(F)cc4)CC3)c2c1C`, “inactive”. Under `COc1ccc(CCNCc2c(-c3ccccc3)n(C)c3ccccc23)cc1` stands “inactive”; under `Cc1nc(CNS(=O)(=O)c2ccc(Oc3ccccc3)cc2)cs1`, “inactive”; under `Cc1ccccc1CNC(=O)c1cccc(NC(=O)c2nsc3ccccc23)c1`, 5.36 µM (active). With `CCN(CC)c1ccc(NC(=O)CN2C(=O)c3cccnc3Oc3ccc(Cl)cc32)c(C)c1`, the Potency entry is “inactive”.

For the molecule `Cc1ccc(NC(=S)Nc2ncccc2C)c(C)c1`, the Potency was 6.75 µM (active). The same measure for `CCn1cc(C(=O)N2CCN(c3cc(Cl)ccc3C)CC2)c(=O)c2cc(S(=O)(=O)N3CCCC3)ccc21`: “inactive”.
